One experiment concerns the target Furin (Homo sapiens) (UniProt P09958). Put plainly: Furin counterscreen qHTS for Zika virus inhibitors (AID 1347149). Note: nearly all actives have a fitted effect of over 70% in size. Note: potency is the fitted concentration of half-maximal effect. In outline: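 Counterscreen measures cleavage of 2 microM BOC-RVRR-AMC, below its ~15 microM Km, by 5 nM full-length human furin at pH 7.0 after a 15-min compound preincubation. Inhibition derives from the 15-min fluorescence increase at 37C.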
On the technique in general: Counterscreens check selectivity or assay interference.

Experiment [1] is described as follows: Tertiary RLuc qRT-PCR qHTS assay for Zika virus inhibitors (AID 1347169). Note: nearly all actives have a fitted effect of over 55% in size. Note: potency is the fitted concentration of half-maximal effect. In outline: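 Vero cells (1,000/well) infected with recombinant ZIKV-RLuc (Cambodian) at MOI 1-2 after compound addition, 48-72 hrs at 37 degrees C. Live-cell Renilla luciferase substrate added; luminescence read after 1-1.5 hrs.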
Experiment [2] concerns Zika virus NS2B-NS3 protease (linked). Description: 384 well plate NINDS AMC confirmatory qHTS for Zika virus inhibitors (AID 1347163). Note: nearly all actives have a fitted effect of over 50% in size. Note: potency is the fitted concentration of half-maximal effect. In outline:
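Fluorescence at 355/460 nm was read after 25 minutes of cleavage of 30 microM Ac-VKTGKR-AMC at room temperature, in the dark. Before substrate addition, compounds (up to 1 mM final) sat ~15 minutes with 5, 30 or 60 nM linked protease. Signals were normalized to no-enzyme and no-inhibitor wells.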
Background: Quantitative high-throughput screening tests each substance at several concentrations.

Experiment [3] deals with Zika virus NS2B-NS3 protease (linked construct). Description: 384 well plate NINDS Rhodamine confirmatory qHTS for Zika virus inhibitors (AID 1347164).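 Note: fluorescence from protease cleavage of Ac-LKRR-rhodamine 110 substrate; nearly all actives have a fitted effect of over 65% in size.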 Note: potency is the fitted concentration of half-maximal effect. In outline:
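Linked NS2B-NS3 protease (final 5, 30 or 60 nM) preincubated ~15 minutes with compounds, then 10 microM Ac-LKRR-Rhodamine 110 added. Fluorescence (485/538 nm) read after 25 minutes at room temperature, normalized to no-enzyme and no-inhibitor controls.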

Experiment [4] deals with Tumor susceptibility gene 101 protein (Homo sapiens) (UniProt Q99816). Description: qHTS Assay for Iinhibitors of HIV-1 Budding by Blocking the Interaction of PTAP/TSG101: Hit Validation (AID 651600). Note: nearly all actives have a fitted effect of over 70% in size. In outline:
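Fluorescence polarization binding assay: Tsg101 binding domain (10 uM) mixed with compounds and FITC-labeled PTAP peptide (50 nM) in HEPES pH 7.5, 0.15 M NaCl, 0.01% Tween 20, EDTA, TCEP; 20 min at r.t.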

The nature of experiment [5]: Confirmatory screen NINDS Rhodamine qHTS for Zika virus inhibitors (AID 1347161). Note: nearly all actives have a fitted effect of over 60% in size. Note: potency is the fitted concentration of half-maximal effect. In outline:
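Rhodamine110-peptide cleavage (1.5 µM substrate) by 25 nM linked NS2B-NS3 enzyme at pH 8.0 (Tris, Tween 20), after 15 min RT preincubation with compounds; 15-min fluorescence change normalized to controls and Hill-fitted.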

The nature of experiment [6]: Primary qHTS for small molecule stabilizers of the endoplasmic reticulum resident proteome: Secreted ER Calcium Modulated Protein (SERCaMP) assay (AID 1508630). In outline: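 The SH-SY5Y reporter protocol was run at 3 concentrations up to 38.3 uM (primary) or 11 concentrations (follow-up): 16 h compound, 100 nM thapsigargin for 4 h, then extracellular luciferase luminescence.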

The nature of experiment [7]: Vero cells viability qHTS for Zika virus inhibitors (AID 1347167). In outline:
(§1)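 Luminescent ATP readout (CellTiter Glo) after 30 min at 37 degrees C gives viability; cells in DMEM + 4% FBS were treated 24 to 48 hours with compound, following overnight attachment.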

A short description of experiment [8]: HepG2 cells viability qHTS for Zika virus inhibitors (AID 1347168). In outline:
as §1

Experiment [9] in a line: ZIKV-mCherry secondary qHTS for Zika virus inhibitors (AID 1347158). Note: top concentration of the series differs between compounds. In outline: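 Percent infection is the share of Hoechst-identified Vero nuclei with mCherry signal above 450 RFU (3 SD over negative controls). Cells were infected with recombinant ZIKV-mCherry at MOI 1 after compound addition and imaged 48–72 h later.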
Experiment [10] deals with Zika virus NS2B-NS3 protease (linked construct). Description: Confirmatory screen NINDS AMC qHTS for Zika virus inhibitors (AID 1347152). Note: potency is the fitted concentration of half-maximal effect; nearly all actives have a fitted effect of over 70% in size. In outline: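 Linked NS2B-NS3 protease, 1 nM, in 10 mM Tris-HCl pH 8.0, 0.01% Tween 20; compounds preincubated 15 min at room temperature. Nle-KRR-AMC 10 microM (Km 18.3 µM); 15-min fluorescence change (340/450 nm) fitted to 4-parameter Hill.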

For experiment [11], the system named is Zika virus NS2B-NS3 protease (unlinked complex). Put plainly: Confirmatory screen GU AMC qHTS for Zika virus inhibitors (AID 1347153).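 Note: enzyme at 25 nM with substrate at 10 µM below its Km of 18.3 µM; potency is the fitted concentration of half-maximal effect; nearly all actives have a fitted effect of over 70% in size.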 In outline:
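Compounds were preincubated 15 min at room temperature with 25 nM noncovalent NS2B-NS3 protease at pH 8.0; AMC substrate added at 10 microM and 15-min fluorescence gain (340/450 nm) converted to percent inhibition, fitted 4-parameter.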

For experiment [12], the system named is Zika virus NS2B-NS3 protease. Description: Primary screen GU AMC qHTS for Zika virus inhibitors (AID 1347154). In outline: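 Fluorogenic AMC-substrate cleavage by noncovalent NS2B-NS3 protease complex (25 nM, pH 8.0 Tris buffer with Tween 20) followed for 15 minutes at room temperature (~20% conversion). Percent inhibition from ex340/em450 signal change, fitted by 4-parameter Hill equation.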

Each structure is given as a SMILES string. Inconclusive results are not listed. Active and inactive are the calls of the source. Calls come from the whole dose curve; as a rule, active = well fitted curve in the direction sought with a large enough effect; inconclusive = small, poorly fitted or top-dose-only effect, or another doubt; inactive = no such curve, though single readings can be large; an effect the other way counts as inactive or inconclusive.

Sequence of Furin (Homo sapiens) (P09958 whole entry, looked up): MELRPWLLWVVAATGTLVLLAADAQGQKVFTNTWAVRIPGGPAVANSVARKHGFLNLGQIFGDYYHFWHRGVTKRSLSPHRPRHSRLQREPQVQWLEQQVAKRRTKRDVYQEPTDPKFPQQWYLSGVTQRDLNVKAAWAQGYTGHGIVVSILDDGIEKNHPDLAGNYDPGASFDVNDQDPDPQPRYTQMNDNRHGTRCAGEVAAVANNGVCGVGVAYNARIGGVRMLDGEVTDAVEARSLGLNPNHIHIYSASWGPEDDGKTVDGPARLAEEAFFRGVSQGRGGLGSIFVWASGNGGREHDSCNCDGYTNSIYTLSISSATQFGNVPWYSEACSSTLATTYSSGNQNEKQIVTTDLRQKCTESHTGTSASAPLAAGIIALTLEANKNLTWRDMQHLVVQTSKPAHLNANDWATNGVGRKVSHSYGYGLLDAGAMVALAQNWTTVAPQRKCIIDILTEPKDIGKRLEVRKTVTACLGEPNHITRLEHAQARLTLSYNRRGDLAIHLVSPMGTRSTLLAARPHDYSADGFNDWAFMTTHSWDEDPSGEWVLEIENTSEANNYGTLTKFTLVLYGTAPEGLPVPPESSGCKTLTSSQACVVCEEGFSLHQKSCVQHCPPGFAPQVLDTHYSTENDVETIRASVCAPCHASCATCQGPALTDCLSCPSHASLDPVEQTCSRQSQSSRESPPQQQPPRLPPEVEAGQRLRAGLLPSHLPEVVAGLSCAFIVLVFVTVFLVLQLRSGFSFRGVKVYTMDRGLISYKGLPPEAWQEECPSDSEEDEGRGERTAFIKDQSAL
Sequence of Tumor susceptibility gene 101 protein (Homo sapiens) (Q99816 whole entry, looked up, the tested form may be a part): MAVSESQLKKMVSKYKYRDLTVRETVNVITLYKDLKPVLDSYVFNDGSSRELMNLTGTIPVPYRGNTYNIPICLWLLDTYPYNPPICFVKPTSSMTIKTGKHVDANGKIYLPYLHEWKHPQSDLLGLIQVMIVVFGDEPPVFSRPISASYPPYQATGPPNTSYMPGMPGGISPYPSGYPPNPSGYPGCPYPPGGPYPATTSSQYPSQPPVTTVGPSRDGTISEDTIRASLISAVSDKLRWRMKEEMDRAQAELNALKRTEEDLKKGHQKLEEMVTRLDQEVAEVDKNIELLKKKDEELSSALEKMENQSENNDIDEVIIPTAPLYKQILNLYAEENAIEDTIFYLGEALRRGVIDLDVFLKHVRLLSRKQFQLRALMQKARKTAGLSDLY

As for `O=C(OCc1cc(=O)n2nc(C3CC3)sc2n1)c1cccc(NC(=O)c2ccccc2Cl)c1`, the Potency entry (with Furin (Homo sapiens); in experiment [1]) was “inactive” throughout.

With `COc1ccc(NS(=O)(=O)c2ccc(NS(=O)(=O)c3ccc4c(c3)OCCO4)cc2)cc1`, in the experiment with Furin (Homo sapiens), the Potency entry was “inactive”. Further, the Potency is 355 µM (active) in [2] and 141 µM (active) in experiment [3].

As to `CCOC(=O)c1ccc(NC(=O)CSc2nc(-c3cccs3)cc(C(F)(F)F)c2C#N)cc1`, the compound was called inactive in experiment [4]. Also, the Potency entry (in the experiment with Furin (Homo sapiens); in experiment [1]) was “inactive” each time.

Regarding `CC[C@@H](C(=O)[C@H](C)[C@@H](O)[C@H](C)CCc1ccc(C)c(O)c1C(=O)O)C1O[C@@](CC)(C2CC[C@](O)(CC)[C@H](C)O2)C[C@@H]1C` (stereo partly drawn), the Potency result (with Furin (Homo sapiens); in experiment [6]) was “inactive” throughout. Also, the Potency in experiment [5] is 9.84 µM (active); in [2], 158 µM (active); in experiment [3], 31.6 µM (active).

`CCCCOc1ccc(C2C(=O)N(C3CCCCC3)CC(=O)N2C2CCCCC2)cc1` (stereo not drawn): the Potency result (with Furin (Homo sapiens); in experiment [7]; in experiment [8]; in experiment [1]) was “inactive” in each case.

For `COc1ccc(C(=O)Nc2ccc(C(=O)OCc3cc(=O)n4nc(C5CC5)sc4n3)cc2)cc1`, the Potency with Furin (Homo sapiens) was 13.2 µM (active). Also, the Potency result in [1] was “inactive”.

Take `O=C(COc1ccccc1)Nc1ccc(C(=O)OCc2cc(=O)n3nc(C4CC4)sc3n2)cc1`: the Potency entry (with Furin (Homo sapiens); in [5]; in [1]) was “inactive” in each case.

For the compound `O=C(Nc1ccc(C(=O)OCc2cc(=O)n3c4c(sc3n2)CCCC4)cc1)c1ccc(F)cc1`, in the experiment with Furin (Homo sapiens), the Potency was 66.3 µM (active). Further, the Potency result in experiment [9], in experiment [2] and in experiment [1] was “inactive” throughout.

Regarding `O=c1oc2ccc3ccccc3c2cc1-c1nnc(Nc2cc(C(F)(F)F)ccc2Cl)s1`, the Potency result (with Furin (Homo sapiens); in experiment [5]; in experiment [1]) was “inactive” in each case.

In the case of `CCCCc1nn(-c2ccccc2C(F)(F)F)c(=O)n1Cc1ccc(-c2ccccc2S(=O)(=O)NC(=O)c2sccc2C)cc1`, the Potency in [10] was 24.1 µM (active); in experiment [11], 21.5 µM (active); in experiment [12] it was 21.2 µM (active); in experiment [3], 28.2 µM (active). In addition, the Potency result in experiment [7], in experiment [8] and in experiment [6] was “inactive” throughout.

Turning to `CC1OC(OC2C(O)CC(OC3C(O)CC(OC4CCC5(C)C(CCC6C5CC(O)C5(C)C(C7=CC(=O)OC7)CCC65O)C4)OC3C)OC2C)CC(O)C1O` (stereo not drawn), the Potency result (with Furin (Homo sapiens); in experiment [7]; in experiment [8]) was “inactive” throughout. Besides, the Potency in experiment [1] is 0.214 µM (active).

For `CCOC(=O)c1ccc(NC(=O)CSc2nc(-c3ccc(F)cc3)cc(C(F)(F)F)c2C#N)cc1`, the Potency result (with Furin (Homo sapiens); in experiment [2]; in experiment [3]) was “inactive” throughout.

For the origin of these results see PubChem BioAssay (NCATS).
